Measurements: PubChem BioAssay AID2069 (Sanford-Burnham Center for Chemical Genomics, 2009)
In all, about 1,200 compounds went through this assay and about 210 (18%) were called active. Cut-off read from the data, not from the text of the source: active = inhibition above about 30%; inactive = the rest. These entries were drawn from the full list.

Experiment: fluorescence readout artefact check – biochemical, HTRF, uHTS, artefact control for SUMOylation inhibitor project, confirmation (AID 2069)
Conditions: HTRF interference counterscreen, at 35 µM, active compounds read high

Structure (SMILES) | inhibition
C=CCn1c(SCC(=O)N2N=C(c3ccco3)CC2c2ccco2)nnc1-c1ccncc1 (stereo unspecified) | -5.2% (inactive)
COc1cc(NC(=O)c2cnc(N)s2)cc(C(=O)Nc2cccc(C(F)(F)F)c2)c1 | 8.1% (inactive)
CC1=NN(c2ccc(Br)cc2)C(=O)/C1=C/c1cccs1 | -19.8% (inactive)
N=C1S/C(=C\c2ccc(O)cc2)C(=O)N1c1ccc(F)cc1 | 14.8% (inactive)
Cc1ccc(NC(=O)Cn2nc(C(=O)Nc3ccc(C)cc3)ccc2=O)cc1 | 4.7% (inactive)
CN1C(=O)c2cccc3c(S(=O)(=O)NCCc4ccccc4)ccc1c23 | 45% (active)
Cc1ccc(C(=O)Nc2nnc(CC(=O)N/N=C/c3ccc(O)c(O)c3)s2)cc1 | -1% (inactive)
Nc1c(C(=O)Nc2ccccc2)sc2nc(-c3ccco3)ccc12 | 50.1% (active)
O=c1nc2s/c(=C\c3ccco3)c(=O)n2nc1Cc1ccc(F)cc1 | -3.1% (inactive)
Cc1ccc2[nH]c3c(c2c1)CN(C(=O)CN1CCN(c2cccc(C)c2C)CC1)CC3 | 12.8% (inactive)
CCOc1cc2c(C#N)c(N3CCOCC3)nc(N)c2c(N)n1 | 51.2% (active)
COc1cc(/C=C2\C(=O)N(c3ccc(S(N)(=O)=O)cc3)N=C2C)ccc1OC(=O)c1ccco1 | 19.1% (inactive)
COc1ccc(C2C3=C(CCCC3=O)Nc3c(-c4ccccc4)c(C)nn32)cc1 (stereo unspecified) | 46.6% (active)
COc1ccc(C(=O)CSc2nnc(-c3ccco3)c(-c3ccco3)n2)cc1 | -2.15% (inactive)
Fc1ccc(NC(=S)Nc2ccc3nccnc3c2)cc1 | 7.9% (inactive)
CC(=O)Oc1c(/C=C(\C#N)C(N)=O)[nH]c2ccccc12 | -17.9% (inactive)
O=C(N/N=C/c1ccc(-c2ccc(Cl)c(C(=O)O)c2)o1)c1cc2c(ccc3ccccc32)o1 | 50.7% (active)
CN(C)c1cccc2c(S(=O)(=O)Nc3ccccn3)cccc12 | 20% (inactive)
COc1ccc2c(c1)Cc1sc(NC(=O)c3ccccc3)nc1-2 | 13.9% (inactive)
Cc1ccc(NC(=O)CN2C(=O)S/C(=C/c3ccc(O)c([N+](=O)[O-])c3)C2=O)cc1C | -1.6% (inactive)
CCOc1cc2c(C#N)c(N3CCCCC3)nc(N)c2c(N)n1 | 20.6% (inactive)

Structure (SMILES) | inhibition
CC(C)CNC1=CC(=O)CC(c2ccco2)C1 (stereo unspecified) | -0.9% (inactive)
CCOC(=O)c1c2ccc(OCC(=O)N/N=C/c3ccc(C)cc3)cc2n2ccccc12 | 19.8% (inactive)
Cn1c(C(=O)NCC2CCCO2)cc2c(=O)n3ccccc3nc21 (stereo unspecified) | 51% (active)
CC(C)c1ccc(NC(=O)C[n+]2ccn(C3=C([O-])c4ccccc4C3=O)c2)cc1 | -10.2% (inactive)
Oc1ccccc1N=Cc1c(O)ccc2ccccc12 | -5.9% (inactive)
COc1cc2c(cc1OC)-c1cc3ccc4c(c3c[n+]1CC2)OCO4 | 24.4% (inactive)
O=C(N/N=C/c1ccc(O)c2ncccc12)c1cccc(Br)c1 | -4.25% (inactive)
COCCCNC(=O)c1cccn2c(=O)c3cc4ccccc4cc3nc12 | 13.3% (inactive)
CCOc1ccc(NC(=S)Nc2cccc3ccccc23)cc1 | -13.5% (inactive)
CCOc1ccc(C2Nc3cccc4cccc(c34)N2)cc1OC | -29.6% (inactive)
NC(=O)c1ccc(N=C2C(=O)Nc3ccc([N+](=O)[O-])cc32)cc1 | -4.65% (inactive)
COc1cc2c(ccc3cc(OC)c(OC)c(O)c32)cc1O | 24.2% (inactive)
O=C(Nc1ccc(N2CCOCC2)c2nonc12)C1CCCC1 | -18.9% (inactive)
Cc1cccc(NC(=S)Nc2cccc3ccccc23)c1 | -3.85% (inactive)
CC(=O)Nc1ccc2nc3ccccc3nc2c1 | 36.7% (active)
CCOC(=O)c1c(C)oc2c1C(=O)c1ccccc1C2=O | 1.65% (inactive)
COc1ccc(Cc2n[nH]c(=S)n2NC(=O)Nc2ccc(Cl)c(Cl)c2)cc1 | 54.1% (active)
O=C(Nc1nnc(-c2ccccc2SCc2ccccc2)s1)Nc1ccccc1F | 6.45% (inactive)
O=[N+]([O-])c1ccc(-c2ccc(C=Nc3cccc4ccccc34)o2)cc1 | 11.9% (inactive)
Cc1cc(NC(=O)CSc2nnc(Nc3ccccc3C)s2)no1 | -1.2% (inactive)
Cc1oc2c(c1C(=O)O)C(=O)c1ccccc1C2=O | -5.95% (inactive)

Structure (SMILES) | inhibition
S=C(Nc1cccc(Cl)c1)Nc1ccc2cn[nH]c2c1 | 2.35% (inactive)
S=C(NCc1ccc2c(c1)OCO2)Nc1ccc2nsnc2c1 | -0.25% (inactive)
Nc1ccc(Br)c2cccnc12 | 11.4% (inactive)
CN(C)/C=N/c1nc2nccc(-c3cccnc3)n2n1 | 49.2% (active)
O=C(/C=C/c1ccco1)Nc1cccc2cccnc12 | 2.9% (inactive)
C=CCNC(=O)c1c(N)n(-c2cccc(S(N)(=O)=O)c2)c2nc3ccccc3nc12 | 33% (active)
COc1cc(O)c(NC(C)=O)c2nonc12 | 6.2% (inactive)
Cc1ccccc1NC(=O)CN1C(=O)S/C(=C\c2ccc(-c3cc(C(=O)O)ccc3C)o2)C1=O | 28.9% (inactive)
Nc1c(C(=O)Nc2ccc(Br)cc2)sc2nc(-c3ccco3)ccc12 | 28.9% (inactive)
CCOC(=O)c1c(C)oc2c1c(C=NCCC(=O)O)c(O)c1ccccc12 | -7.35% (inactive)
CCOC(=O)c1c(CSc2ccccc2)n(C)c2cc(Br)c(OCC(O)CNC(CO)(CO)CO)cc12 (stereo unspecified) | 0.05% (inactive)
CC(C)N1CCC2(CC1)C(C#N)=C(N)NC(S)=C2C#N | 33.9% (active)
Cc1cc(=O)[nH]c(SCC(=O)c2ccc(O)c(O)c2)n1 | 7.45% (inactive)
COc1ccc(CNC(=O)c2c(C)oc3c2C(=O)c2ccccc2C3=O)cc1 | 5.35% (inactive)
Cc1cccn2c(=O)c3cc(C(=O)NC4CCCCCC4)sc3nc12 | 31.1% (active)
O=C(O)CN1C(=O)/C(=C\c2cc([N+](=O)[O-])ccc2OCc2ccccc2Cl)SC1=S | 8.45% (inactive)
CCc1nc2sc(C(C)=O)c(N)c2c2c1CCCC2 | 9.65% (inactive)
COC(=O)c1cc2c(C)[nH]c(C)c2cc(C(=O)OC)c1=O | 3.75% (inactive)
COC(=O)c1cc(O)cc(OC)c1Oc1cc(C)cc(O)c1C(=O)O | 11% (inactive)
